Results as given in PubChem BioAssay.
Active and inactive are the calls of the source.

Assays:
[1] = test system: Wnt5a (protein binding on small-molecule microarray); test: Wnt5a binders on small-molecule microarray, primary screen, biophysical, 635/667 nm fluorescence (AID 1142); conditions: 635 nm fluorescence, higher = more signal;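 further: fluorescence read at 667 nm with signal to noise per printed feature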
[2] = cell viability in Huh7 cells, primary screen, cytotoxicity control for HCV replication inhibitor project, CellTiter-Glo luminescence, basal, 48 h (AID 1143); conditions: Huh7 HCV replicon, higher = more signal, called active from +8 up or from −8 down;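 further: Huh7 hepatoma cells carrying a hepatitis C replication reporter with no stimulus; test concentration not given here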
[3] = CREB reporter modulators without forskolin, primary screen, cell-based, PC12, CRE-LacZ reporter, unstimulated (AID 1145); conditions: no forskolin, luminescence, 4.5 h, higher = more signal, called active from +8 up or from −8 down
[4] = CREB reporter modulators under forskolin, primary screen, cell-based, PC12, CRE-LacZ reporter, forskolin-stimulated (AID 1146); conditions: luminescence, 4.5 h, higher = more signal, called active from +8 up or from −8 down;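 further: PC12 cells with 6xCRE LacZ reporter stimulated by forskolin 10 µM; beta-galactosidase reporter signal reflecting CREB driven transcription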
[5] = molecular target: Streptavidin (Streptomyces avidinii) (UniProt P22629); test: streptavidin binders on small-molecule microarray, primary screen, artefact control for SMM compound annotation, biophysical, 635/667 nm fluorescence (AID 1147); conditions: streptavidin binding, higher = more signal;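 further: signal reflects streptavidin binding to arrayed compounds as a control protein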
[6] = small-molecule binders of probe aInhba, primary screen, biochemical, small-molecule microarray, 635/667 nm fluorescence (AID 1148); conditions: higher = more signal;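 further: score merges 667nm spot fluorescence with signal-to-noise for antibody binding to printed compounds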
Torsin-1A (Homo sapiens) [7] = molecular target: Torsin-1A (Homo sapiens) (UniProt O14656); test: torsin A binders from cell lysate, primary screen, small-molecule microarray, wild-type, 635/667 nm (AID 1149); conditions: COS7 hTOR1A-WT lysate, 635 nm fluorescence, higher = more signal
Torsin-1A (Homo sapiens) [8] = molecular target: Torsin-1A (Homo sapiens) (UniProt O14656); test: small-molecule binders of mutant TOR1A in lysate, primary screen, cell lysate, small-molecule microarray, COS7 lysate, 635/667 nm fluorescence (AID 1150); conditions: COS7 hTOR1A mutant lysate, 635 nm fluorescence, higher = more signal;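 further: score pools 667 nm emission and signal to noise measuring lysate protein binding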
[9] = test system: Sonic hedgehog protein (Shh); test: small-molecule binders of Shh protein, primary screen, biochemical, small-molecule microarray, 635/667 nm fluorescence (AID 1151); conditions: small-molecule microarray binding, 635 nm fluorescence; higher = more signal;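 further: Shh protein binding to compounds spotted on small-molecule microarray slides; score combines spot fluorescence intensity with signal-to-noise across triplicate slides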
[10] = E. coli DRC41 culture turbidity changes, primary screen, E. coli filamentation inducer project, strain DRC41, OD650, 48 h (AID 1152);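 further: E. coli MC1000 strain DRC41 lacking acrAB efflux pump and sulA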; conditions: E. coli DRC41 (acrAB sulA), higher = more signal, called active from +8 up or from −8 down
[11] = small-molecule binders of probe aLefty1, primary screen, biochemical, small-molecule microarray, 635/667 nm fluorescence (AID 1153); conditions: higher = more signal;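 further: score merges spot fluorescence with signal-to-noise ratio from the scanned slide images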
[12] = PSAC antagonists in infected red cells, primary screen, cell-based, P. falciparum Indochina, OD700, 1 h (AID 1154); conditions: P. falciparum Indochina infected RBC osmotic lysis, higher = more signal, called active from +8 up or from −8 down
[13] = PSAC antagonists in infected red cells, primary screen, cell-based, P. falciparum Indochina, OD700, 2 h (AID 1155);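 further: lysis reports solute entry through the parasite surface anion channel PSAC; channel blockers reduce lysis of infected cells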; conditions: P. falciparum Indochina infected erythrocytes, osmotic lysis OD700; higher = more signal, called active from +8 up or from −8 down
[14] = osmotic lysis modulators in infected erythrocytes, primary screen, PSAC antagonist project, cell-based, P. falciparum Indochina, OD700, 3 h (AID 1156); conditions: higher = more signal, called active from +8 up or from −8 down
[15] = PSAC antagonists in infected red cells, primary screen, cell-based, P. falciparum Indochina, OD700, 18 h (AID 1157); conditions: P. falciparum Indochina infected erythrocytes, osmotic lysis OD700, 18 h; higher = more signal, called active from +8 up or from −8 down
[16] = modulators of S6 phosphorylation in cells, primary screen, cell-based, A549, cytoblot, luminescence, serum-stimulated (AID 1158); conditions: A549 phospho-S6 cytoblot, 5 h, higher = more signal;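 further: serum-stimulated A549 lung adenocarcinoma cells; signal is phosphorylated S6 detected by cytoblot immunostaining with HRP secondary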
[17] = molecular target: NADPH oxidase 2 (Homo sapiens) (UniProt P04839); test: NOX2-dependent H2O2 signal modulators, primary screen, NOX inhibitor project, cell-based, HEK293-NOX2, PMA-stimulated, Amplex Red fluorescence (AID 1159); conditions: 45 min, higher = more signal, called active from +8 up or from −8 down; further: test concentration not given here
[18] = molecular target: NADPH oxidase 4 (Homo sapiens) (UniProt Q9NPH5); test: NOX4-dependent H2O2 signal modulators, primary screen, NOX inhibitor project, cell-based, HEK293-NOX4, tetracycline-induced, Amplex Red fluorescence (AID 1160); conditions: 45 min, higher = more signal, called active from +8 up or from −8 down
[19] = molecular target: NADPH oxidase 5 (Homo sapiens) (UniProt Q96PH1); test: NOX5-dependent H2O2 signal modulators, primary screen, NOX inhibitor project, cell-based, HEK293-NOX5, Amplex Red fluorescence (AID 1161); conditions: HEK293-NOX5, ionomycin, 45 min, higher = more signal
Sequence of NADPH oxidase 5 (Homo sapiens) (Q96PH1 whole entry, looked up): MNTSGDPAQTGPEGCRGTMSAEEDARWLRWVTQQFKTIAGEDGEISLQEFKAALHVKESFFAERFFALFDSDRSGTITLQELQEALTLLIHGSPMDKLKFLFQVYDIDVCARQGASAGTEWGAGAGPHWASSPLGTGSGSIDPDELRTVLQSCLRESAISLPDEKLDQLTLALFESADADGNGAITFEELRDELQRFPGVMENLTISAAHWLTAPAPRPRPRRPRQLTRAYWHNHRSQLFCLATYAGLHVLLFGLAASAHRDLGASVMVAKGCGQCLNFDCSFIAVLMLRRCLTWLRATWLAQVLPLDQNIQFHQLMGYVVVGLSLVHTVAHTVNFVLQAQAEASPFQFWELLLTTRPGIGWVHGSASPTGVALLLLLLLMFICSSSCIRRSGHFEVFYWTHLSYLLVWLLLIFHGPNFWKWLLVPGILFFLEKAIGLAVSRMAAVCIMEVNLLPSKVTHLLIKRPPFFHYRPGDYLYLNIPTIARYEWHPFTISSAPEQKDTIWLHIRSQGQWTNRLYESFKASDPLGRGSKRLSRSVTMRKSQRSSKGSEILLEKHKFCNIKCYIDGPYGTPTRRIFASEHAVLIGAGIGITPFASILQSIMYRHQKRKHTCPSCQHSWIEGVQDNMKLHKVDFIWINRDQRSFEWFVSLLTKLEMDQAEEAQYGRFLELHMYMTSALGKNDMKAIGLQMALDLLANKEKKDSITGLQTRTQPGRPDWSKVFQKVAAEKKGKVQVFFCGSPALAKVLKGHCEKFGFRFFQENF

Sequence of Streptavidin (Streptomyces avidinii) (P22629 whole entry, looked up): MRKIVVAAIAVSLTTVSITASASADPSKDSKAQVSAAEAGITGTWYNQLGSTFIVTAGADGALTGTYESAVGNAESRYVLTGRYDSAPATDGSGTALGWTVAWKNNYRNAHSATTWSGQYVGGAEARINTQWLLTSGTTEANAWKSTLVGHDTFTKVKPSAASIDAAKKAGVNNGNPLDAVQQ
Sequence of Torsin-1A (Homo sapiens) (O14656 whole entry, looked up): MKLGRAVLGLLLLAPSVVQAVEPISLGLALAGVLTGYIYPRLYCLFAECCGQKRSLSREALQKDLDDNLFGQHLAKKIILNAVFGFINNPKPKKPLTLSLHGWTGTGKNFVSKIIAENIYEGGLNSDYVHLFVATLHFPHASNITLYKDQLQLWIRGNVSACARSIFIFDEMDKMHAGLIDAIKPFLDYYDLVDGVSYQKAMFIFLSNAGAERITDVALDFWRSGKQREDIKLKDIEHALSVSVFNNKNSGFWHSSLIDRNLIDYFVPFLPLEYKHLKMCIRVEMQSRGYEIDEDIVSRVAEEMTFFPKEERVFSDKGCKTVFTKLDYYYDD
Sequence of NADPH oxidase 2 (Homo sapiens) (P04839 whole entry, looked up): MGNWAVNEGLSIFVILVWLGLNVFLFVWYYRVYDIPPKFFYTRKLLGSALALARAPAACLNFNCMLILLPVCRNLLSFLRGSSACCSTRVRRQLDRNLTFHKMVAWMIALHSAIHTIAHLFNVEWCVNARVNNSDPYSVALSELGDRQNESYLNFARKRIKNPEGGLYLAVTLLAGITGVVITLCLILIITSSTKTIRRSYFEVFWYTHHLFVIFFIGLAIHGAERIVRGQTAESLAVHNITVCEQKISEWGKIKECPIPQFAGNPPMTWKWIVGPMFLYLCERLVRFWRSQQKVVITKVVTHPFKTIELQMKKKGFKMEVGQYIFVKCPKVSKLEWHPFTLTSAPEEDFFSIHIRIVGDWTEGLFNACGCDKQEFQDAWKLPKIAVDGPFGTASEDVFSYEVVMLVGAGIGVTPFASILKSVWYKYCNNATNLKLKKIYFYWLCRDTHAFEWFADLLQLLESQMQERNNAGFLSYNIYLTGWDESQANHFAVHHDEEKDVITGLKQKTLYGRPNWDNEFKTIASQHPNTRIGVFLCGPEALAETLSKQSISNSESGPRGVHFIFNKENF
Sequence of NADPH oxidase 4 (Homo sapiens) (Q9NPH5 whole entry, looked up): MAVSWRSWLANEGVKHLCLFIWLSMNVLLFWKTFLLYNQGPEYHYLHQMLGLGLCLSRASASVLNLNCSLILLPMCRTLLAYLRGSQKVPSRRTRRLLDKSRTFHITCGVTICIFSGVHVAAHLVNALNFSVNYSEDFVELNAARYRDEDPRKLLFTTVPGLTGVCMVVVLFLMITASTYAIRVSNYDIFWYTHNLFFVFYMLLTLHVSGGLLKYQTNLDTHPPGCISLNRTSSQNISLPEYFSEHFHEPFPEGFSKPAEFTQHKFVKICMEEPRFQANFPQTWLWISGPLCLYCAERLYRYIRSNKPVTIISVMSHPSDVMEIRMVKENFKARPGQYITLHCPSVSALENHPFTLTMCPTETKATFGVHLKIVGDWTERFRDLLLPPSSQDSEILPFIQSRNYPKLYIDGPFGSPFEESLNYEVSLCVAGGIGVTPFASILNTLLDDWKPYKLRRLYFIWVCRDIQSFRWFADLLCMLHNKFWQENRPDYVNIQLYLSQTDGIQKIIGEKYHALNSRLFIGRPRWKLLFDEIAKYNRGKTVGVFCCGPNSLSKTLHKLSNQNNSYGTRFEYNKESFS

SMILES	composite z-score [1]	z-score [2]	z-score [3]	z-score [4]	composite z-score [5]	composite z-score [6]	composite z-score (Torsin-1A (Homo sapiens) [7])	composite z-score (Torsin-1A (Homo sapiens) [8])	composite z-score [9]	z-score [10]	composite z-score [11]	z-score [12]	z-score [13]	z-score [14]	z-score [15]	z-score [16]	z-score [17]	z-score [18]	z-score [19]
C=CC[C@@]12N=C(c3ccc(OCCCO)cc3)O[C@@H]1c1ccccc1CN(Cc1ccccc1)C2=O	0.509	-4.89 (inactive)	2.16 (inactive)	-2.5 (inactive)	-0.0929	0.174	0.376	0.294	1.91	0.786 (inactive)	0.271	28.3 (active)	24.9 (active)	3.34 (inactive)	2.29 (inactive)	0.557	-1.33 (inactive)	-0.765 (inactive)	-1.71
CO[C@H]1COC(=O)[C@@H](OCc2ccccc2)C=C[C@H](C)[C@@H](OC)COC(=O)[C@H](OCc2ccccc2)C=C[C@@H]1C	-0.115	-2.26 (inactive)	1.16 (inactive)	-0.672 (inactive)	-0.0864	-0.0695	0.593	0.128	0.537	-0.282 (inactive)	-0.0966	-0.0125 (inactive)	-0.952 (inactive)	-1.35 (inactive)	-1.68 (inactive)	1.55	-0.174 (inactive)	0.433 (inactive)	0.467
CCOC(=O)[C@H]1C/C=C/C[C@H](C(=O)OCC)C(=O)O[C@H]2[C@@H](OC)O[C@H](CO)[C@@H](OC(=O)Nc3ccc(Br)cc3)[C@@H]2OC1=O	0.172	-6.64 (inactive)	-0.614 (inactive)	-1.23 (inactive)	0.521	-0.121	0.164	-0.2	0.69	2.32 (inactive)	0.0606	5.41 (inactive)	1.8 (inactive)	-3.28 (inactive)	0.412 (inactive)	1.5	-0.611 (inactive)	-0.759 (inactive)	1.63
CO[C@H]1COC(=O)[C@@H](C)COC(=O)[C@H](Cc2ccccc2)NC(=O)CC=C[C@H]1C	-0.0116	-0.317 (inactive)	0.432 (inactive)	-0.968 (inactive)	-0.666	-0.0889	0.268	0.0916	1.85	-0.507 (inactive)	-0.363	-0.318 (inactive)	-1.31 (inactive)	-0.116 (inactive)	-2.15 (inactive)	0.627	0.714 (inactive)	0.791 (inactive)	0.299
CCOC(=O)C[C@H]1[C@H](OC(=O)c2ccccc2-c2ccccc2)[C@@H](NC(=O)C2CCCCC2)c2cc(OCCCO)ccc2N1C(=O)c1ccccc1	0.364	-0.781 (inactive)	10.2 (active)	-0.278 (inactive)	0.0739	0.0131	0.128	0.197	1.1	1.99 (inactive)	-0.191	1.97 (inactive)	0.718 (inactive)	0.217 (inactive)	0.402 (inactive)	-0.073	0.629 (inactive)	0.936 (inactive)	-1.64
